Shown is part of a subset that was picked to be rich in hits.
D1 mod – D1 CRE-luciferase signal change, two-sided – cell-based, HEK293 D1, dopamine EC30, D1 allosteric modulator project, primary screen; dopamine EC30 potentiation; actives deviate in either direction; B-score at 10 µM; 58,000 tested, 5.9% active; AID 641, 2007;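 active means luminescence count or its row- and column-corrected plate score outside the 99.7% band of the plate's sample wells, on either side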
Target sequence (P21728 whole entry, looked up): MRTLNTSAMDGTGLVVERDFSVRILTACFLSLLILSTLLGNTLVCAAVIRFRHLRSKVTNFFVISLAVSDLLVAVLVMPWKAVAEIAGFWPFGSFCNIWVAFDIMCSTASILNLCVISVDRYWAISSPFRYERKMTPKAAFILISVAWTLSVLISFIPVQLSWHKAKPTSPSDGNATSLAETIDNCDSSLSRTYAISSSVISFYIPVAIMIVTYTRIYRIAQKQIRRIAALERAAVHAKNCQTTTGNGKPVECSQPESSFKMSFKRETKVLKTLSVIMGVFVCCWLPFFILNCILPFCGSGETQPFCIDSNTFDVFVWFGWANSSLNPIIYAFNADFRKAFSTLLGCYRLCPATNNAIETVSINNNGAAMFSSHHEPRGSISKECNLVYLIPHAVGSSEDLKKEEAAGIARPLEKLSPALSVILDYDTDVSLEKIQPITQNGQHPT
PKA kinase inh – inhibitors of human PKA kinase activity, primary screen, biochemical, ATP-depletion luminescence, Kemptide substrate; cAMP-dependent protein kinase catalytic subunit alpha (Homo sapiens), P17612; 65,000 tested, 0.1% active; inhibition, % at 6 µM; AID 524, 2006; PKA Kemptide phosphorylation, Kinase-Glo ATP luminescence;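 active means inhibition above the screen-wide mean inhibition plus 3 SD, cut at about 21% in these data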
ROCK2 blocker – inhibitors of human ROCK2 kinase, primary screen, biochemical, high-throughput, luminescence; AID 604, 2007; inhibition, % at 6 µM; purified ROCK2, Kinase-Glo ATP depletion luminescence; Rho-associated protein kinase 2 (Homo sapiens), O75116; 60,000 tested, 0.35% active;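 active means inhibition above the screen-wide mean inhibition plus 3 SD, cut at about 18% in these data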
DAT uptake mod – changed hDAT dopamine uptake under cocaine IC80, either direction, primary screen, cocaine antagonist project, cell-based, LLC-PK1 hDAT, [14C]-dopamine uptake, MLSMR | Sodium-dependent dopamine transporter (Homo sapiens), Q01959 | LLC-PK1 hDAT cells, [14C]-dopamine uptake with cocaine IC80; actives deviate in either direction | B-score at 10 µM | 110,000 tested, 1.3% active;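 active means Z score or B-score, a plate-position-corrected score, falls beyond the plate's 99.7% confidence bounds, in either direction; inactive means both scores lie inside the 99.7% bounds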
D1 PAM confirm – D1 receptor positive allosteric modulators, retest, confirmation, cell-based, HEK293 D1, CRE-luciferase, duplicate | shares compounds with D1 mod | dopamine EC30 potentiation; hits give high values | luminescence at 10 µM | 2,200 tested, 88% active | AID 642, 2007;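 active means luminescence in either of two replicates above the same-plate mean plus 3 SD of the low-dose dopamine control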
D1 no dopamine – D1 receptor agonism without dopamine, confirmation, mechanism study for D1 allosteric modulator project, cell-based, HEK293 D1, CRE-luciferase, secondary assay 1. 1,900 tested, 0.8% active. luminescence at 10 µM. shares compounds with D1 mod. luminescence, no dopamine; hits give high values; in the data active means luminescence above about 3900
Isoprot counter – alters isoproterenol CRE-luciferase response in HEK293 cells; shares compounds with D1 mod; HEK293 D1 CRE-luciferase, isoproterenol EC30 counter-screen; calls only at 10 µM; 2,200 tested, 63% active; AID 647;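 active means luminescence in either replicate above plate mean of wells with a partly effective reference agonist dose plus 3 SD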;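 further: isoproterenol raises cAMP through native beta-adrenoceptor Gs so signal bypasses D1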
Of the large screens only hits and unclear results are named; the others gave an inactive call (follow-up assays come after a bar, where shown).

CCOc1ccc(-c2cc3nc(C4CCN(C(=O)OC(C)(C)C)CC4)c(C(=O)O)cn3n2)cc1	D1 mod 13, DAT uptake mod 3.4 | D1 PAM confirm 13012 | D1 no dopamine inactive | Isoprot counter active
Cc1cc(C(=O)N2CCc3ccccc32)n(-c2ccccc2)n1	D1 mod 5.8 | D1 PAM confirm 10356 | D1 no dopamine inactive | Isoprot counter active
CCOc1ccccc1CNC(=O)C1CCN(C(=O)c2sccc2-n2cccc2)CC1	none (no result: D1 mod)
CCC/C=C(\CCC)C(NC(=O)c1ccc(C(F)(F)F)cc1)c1ccccc1 (stereo not given)	none (no result: D1 mod, PKA kinase inh, ROCK2 blocker)
COc1ccc(NC(=O)c2sc(SC)nc2N)cc1	D1 mod 15 | D1 PAM confirm 19600 | D1 no dopamine inactive | Isoprot counter active
COc1ccc(Cl)cc1NC(=O)c1cccnc1	none
O=C1COc2ccccc2N1Cc1ccccc1Cl	D1 mod 4.9 | D1 PAM confirm 7968 | D1 no dopamine inactive | Isoprot counter inactive
CCCc1nc2oc3c(NCc4ccccn4)ncnc3c2c2c1COC(C)(C)C2	D1 mod 16 (no result: DAT uptake mod) | D1 PAM confirm 19424 | Isoprot counter active
CCCc1nc2oc3c(NCC4CCCO4)ncnc3c2c2c1COC(C)(C)C2 (stereo not given)	D1 mod 15 | D1 PAM confirm 19660 | Isoprot counter active
CCCCc1cc2c(c(NC(=O)CC)n1)c(=O)oc1ccccc12	D1 mod 6.6 | D1 PAM confirm 23508 | D1 no dopamine inactive | Isoprot counter active
Cc1ccc(SC/C(O)=C(\C#N)c2nc3ccccc3n2C)cc1	none
COC(=O)c1cc(NC(=O)CCc2c(C)nc3ncnn3c2C)cc(C(=O)OC)c1	D1 mod 5.2 | D1 PAM confirm inactive | Isoprot counter inactive
N#Cc1cc2c(nc1SCC(=O)Nc1sc3c(c1C#N)CCC3)CCCCC2	D1 mod 6 | D1 PAM confirm 10448 | D1 no dopamine inactive | Isoprot counter active
CC(C)(C)Cc1nc(-c2ccccn2)no1	none
CSc1c(C#N)c(N)c(C#N)c2c1COC(C)(C)C2	D1 mod 25 | D1 PAM confirm 28108 | D1 no dopamine inactive | Isoprot counter active
CCSc1nncn1/N=C/c1ccc(OC)c(OC)c1	D1 mod 8.3 | D1 PAM confirm 15592 | D1 no dopamine inactive | Isoprot counter active
Cc1ccc2c(CSc3nc4ccccc4c(=O)n3CCCO)cc(=O)oc2c1	none (no result: DAT uptake mod)
Cc1ccc(C2=NN3C(C(=O)c4ccccc4)Oc4ccccc4C3C2)cc1 (stereo not given)	none (no result: D1 mod, PKA kinase inh, ROCK2 blocker)
CCOC(=O)c1nn(-c2ccc(OC)cc2)c(=O)c2c(N)scc12	D1 mod 5.1 | D1 PAM confirm 6660 | D1 no dopamine inactive | Isoprot counter inactive
CC(C)c1nc2oc3c(NCC4CCCO4)ncnc3c2c2c1CCC2 (stereo not given)	none (no result: D1 mod)
CCOc1ncccc1C(=O)NCC1COc2ccccc2O1 (stereo not given)	D1 mod 13 | D1 PAM confirm 17888 | Isoprot counter active
Cc1sc2ncnc(SCC(=O)N3CCCC3)c2c1C	D1 mod 2.3 | D1 PAM confirm 7900 | D1 no dopamine inactive | Isoprot counter inactive
C/C=C/C(=O)Nc1cccc(C2=NOC3(C2)C[C@@H](C(N)=O)N(C(=O)C(c2ccccc2)c2ccccc2)C3)c1 (stereo not given in full)	none (no result: D1 mod, PKA kinase inh, ROCK2 blocker)
CC(C)Oc1ccc(C(=O)N(CN2CCCC2=O)c2ccc(F)cc2)cc1	D1 mod 4.5 | D1 PAM confirm inactive | D1 no dopamine inactive | Isoprot counter inactive
COc1ccccc1-c1nnc(SCC(=O)Nc2nc(-c3ccccc3)cs2)n1C	D1 mod 2.9 | D1 PAM confirm inactive | D1 no dopamine inactive | Isoprot counter inactive
COc1cc2c(cc1OC)CN(S(=O)(=O)c1ccc3c(c1)OCCO3)CC2	D1 mod 5.3 | D1 PAM confirm 15328 | D1 no dopamine inactive | Isoprot counter active
CC(C)CCn1c(NCCN(C)C)nc2c1c(=O)[nH]c(=O)n2C	none
N#Cc1nc(-c2ccccc2F)oc1NC1CCCCC1	D1 mod 9.7 | D1 PAM confirm 18604 | D1 no dopamine inactive | Isoprot counter active
Clc1ccc(OCc2nnc3n2N=C(c2ccc4c(c2)OCCO4)CS3)c(Cl)c1	D1 mod 4 | D1 PAM confirm 9040 | D1 no dopamine inactive | Isoprot counter active
CC1(C)Cc2c(c(-c3ccccc3)[nH]c(=O)c2C#N)CO1	D1 mod 7.2 | D1 PAM confirm 17304 | D1 no dopamine inactive | Isoprot counter active
N#Cc1cc2c(nc1SCc1ccccc1)CCC2	none (no result: D1 mod, PKA kinase inh, ROCK2 blocker)
Cc1ncsc1CCSc1n[nH]c(=O)n1-c1ccccc1	none
CCOc1ccc2[nH]c(=O)c(C(c3nnnn3Cc3ccco3)N3CCC(C)CC3)cc2c1 (stereo not given)	none
CSc1ccc(S(=O)(=O)N2CCN(Cc3ccc4c(c3)OCO4)CC2)cc1	none
c1ccc(N2OCC3Cn4c(nc5ccccc54)C32)cc1 (stereo not given)	none (no result: D1 mod, PKA kinase inh, ROCK2 blocker)
CC(C)OC(=O)C(C#N)c1nc2ccccc2nc1N1CCCC1 (stereo not given)	D1 mod 10 | D1 PAM confirm 20752 | D1 no dopamine inactive | Isoprot counter active
N#Cc1nc(-c2ccc(F)cc2)oc1NCc1ccccc1	D1 mod 5.7 | D1 PAM confirm 8092 | D1 no dopamine inactive | Isoprot counter inactive
Cc1sc(NC(=O)c2ccc(OCC(C)C)cc2)c(C(N)=O)c1-c1ccc(Cl)cc1Cl	none (no result: D1 mod, PKA kinase inh, ROCK2 blocker)
CC(C)CC(CO)N1CCN(C(=O)c2ccc(Cl)c(Cl)c2)CCC1=O (stereo not given)	none (no result: D1 mod, PKA kinase inh, ROCK2 blocker)
Cc1ccc(Nc2nc(N)nc(CSc3nnnn3-c3ccccc3)n2)cc1	D1 mod 7.1 | D1 PAM confirm 9096 | Isoprot counter inactive
CCc1ccc(N(CC(=O)Nc2ccc(OC)cc2OC)S(C)(=O)=O)cc1	none
CNC(=O)COC(=O)c1cc2c(C)nn(-c3ccc(F)cc3)c2s1	none (no result: D1 mod, PKA kinase inh, ROCK2 blocker)
Cc1snc(S(=O)(=O)/C(C#N)=N/Nc2ccc(C(F)(F)F)cc2)c1C#N	none (no result: D1 mod, PKA kinase inh, ROCK2 blocker)
COc1ccc(Cl)cc1Nc1nc(-c2sc(NC(=O)c3ccccc3)nc2C)cs1	none (no result: D1 mod, PKA kinase inh, ROCK2 blocker)
Cc1ccc2oc(C(=O)Nc3c(C)n(C)n(-c4ccccc4)c3=O)c(C)c2c1	none (no result: DAT uptake mod)
CNc1nc(SCc2ccc(C)cc2)nc2c1CCCC2	none (no result: D1 mod, PKA kinase inh, ROCK2 blocker)
Cc1cc2nc3n(c2cc1C)CC1CC(C(=O)NCc2cccc(C(F)(F)F)c2)N(C)C31 (stereo not given)	none (no result: D1 mod, PKA kinase inh, ROCK2 blocker)
CCOC(=O)/C=C1\NC(C)(C)Cc2cc(OC)c(OC)cc21	none (no result: D1 mod, PKA kinase inh, ROCK2 blocker)

From PubChem
